This is an account of results in PubChem BioAssay (Tox21).

Where “and” joins values, the source holds several entries; their conditions need not be identical. Identical values can stand only once. Calls of active or inactive are those of the source. Entries that show only a call come without a potency. Calls follow the shape of the dose curve; as a rule, active = well fitted activation curve with a large enough effect in the repeat runs; inconclusive = weak or mixed curves; inactive = flat fitted curve, though single readings scatter.
Potency is read from the fitted curve at half-maximal effect.

KiSS-1 receptor (Homo sapiens), sequence (Q969F8 whole entry, looked up): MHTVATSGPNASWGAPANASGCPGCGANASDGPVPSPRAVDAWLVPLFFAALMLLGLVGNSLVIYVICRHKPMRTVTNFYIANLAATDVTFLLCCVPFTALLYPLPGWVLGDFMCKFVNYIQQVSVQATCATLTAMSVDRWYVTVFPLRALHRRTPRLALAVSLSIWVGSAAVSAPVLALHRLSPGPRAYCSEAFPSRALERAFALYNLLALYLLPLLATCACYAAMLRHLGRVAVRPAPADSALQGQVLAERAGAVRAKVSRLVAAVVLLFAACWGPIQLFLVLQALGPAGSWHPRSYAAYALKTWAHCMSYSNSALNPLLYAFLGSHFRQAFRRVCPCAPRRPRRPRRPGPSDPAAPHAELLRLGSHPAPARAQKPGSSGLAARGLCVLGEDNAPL

The test concerns the target KiSS-1 receptor (Homo sapiens) (UniProt Q969F8). The test can be described thus: Human kisspeptin (KISS1R) small molecule agonists, calcium flux assay in KISS1R-HEK293 cells (AID 1920064). As to conditions: KISS1R-HEK293, calcium flux fluorescence, agonist; series mostly up to 76.8 µM. The text has this:
National Center for Advancing Translational Sciences [NCATS]
Division of Preclinical Innovation [DPI]
U.S. Environmental Protection Agency [EPA]
National Institutes of Environmental Health Sciences [NIEHS]
National Toxicology Program [NTP]
U.S. Food and Drug Administration [FDA]
Kisspeptin and its receptor KISS1R play key roles in mammalian reproduction due to their involvement in the onset of puberty and control of the hypothalamic-pituitary-gonadal axis such as regulates GnRH release from the hypothalamus. The kisspeptin/KISS1R system also plays a direct role in peripheral organs (including the ovary, testis, uterus, and placenta) and is implicated in reproductive diseases such as miscarriage and polycystic ovary syndrome (PCOS). Abnormal KISS1R activity is associated with abnormal puberty, infertility, endometriosis, and hormone-dependent tumors. The KISS1 receptor (KISS1R, also called GPR54), a G-protein-coupled receptor (GPCR), acts (through phospholipase C) to increase intracellular inositol trisphosphate and then release intracellular calcium stores. Cell-based KISS1R-HEK293 assay is using HEK293 cells that have been genetically engineered to express the human KISS1R, which activity can be measured by calcium signaling. A compound/drug can activate (agonist) KISS1R that can be monitored by levels of intracellular calcium.
KISS1R-HEK293 cells developed by Codex Corp contain human KISS1R gene, which was stably integrated into HEK 293 cells. The compound activation can be detected by fluorescence intensity via calcium flux assay. This cell line has been used to screen the Tox21 10K compound library to identify agonists of KISS1R.
KISS1R-Hek293 cells were dispensed at 1500 cells/4uL/well in 1536-well black wall/clear bottom plates using a multidrop dispenser. After the assay plates were incubated at a 37 C/5% CO2 incubator for 18 hours, 4 microL of Calcium Dye Solution was added to each well. The plates were incubated at 37 C for 1 hour. And then 23 nL of compounds dissolved in DMSO, positive controls, or DMSO only was transferred to the assay plate by a pin tool station. The fluorescence intensity in the plates was measured using FDSS 7000EX kinetic plate reader with a filter set of Ex/Em=480/540 for 3 min at 1 sec intervals. Each test compound was measured at 15 concentrations and in triplicates.
Background: Calcium assays in cells follow changes in intracellular calcium, usually with a dye or a luminescent sensor.
For the molecule `Cc1ccc(C(C)NC(=O)[C@@H](NC(=O)OC(C)C)C(C)C)cc1` (stereo not given in full), the Potency result is “inactive”.

For `CCN(C=O)CC`, the Potency result is “inactive”.

Take `CCNc1cc(O)ccc1C`: the Potency result was “inactive”.

With `CC(C)(C)C(=O)C1C(=O)c2ccccc2C1=O`, the Potency result was “inactive”.

`O=C1NC(c2ccccc2)(c2ccccc2)C(=O)N1COP(=O)(O)O`: the Potency entry is “inactive”.

Consider `COC(=O)c1ccccc1C`, for which the Potency result is “inactive”.

In the case of `C=CC(C)(O)CC/C=C(/C)CCC=C(C)C` (stereo not given), the Potency entry was “inactive”.

Consider `CCN(CC)CCN`, for which the Potency entry is “inactive”.

Consider `C1CCC(SSC2CCCCC2)CC1`, for which the Potency entry is “inactive”.

Consider `CCCCC1CCC(O)CC1` (stereo not given), for which the Potency result is “inactive”.

Take `CC(C)CCCC(C)N` (stereo not given): the Potency result was “inactive”.

Take `O=S(=O)(O)c1ccc(N=Nc2c(O)ccc3cc(S(=O)(=O)O)ccc23)cc1`: the Potency entry was “inactive”.

Take `CCC(C)c1ccccc1` (stereo not given): the Potency result is “inactive”.

As to `C=C(CC)C(=O)c1ccc(OCC(=O)O)c(Cl)c1Cl`, the Potency entry is “inactive”.

Regarding `N[C@H](Cc1c[nH]c2ccccc12)C(=O)O`, the Potency result was “inactive”.

For the molecule `CC(Cl)COP(=O)(OCC(C)Cl)OCC(C)Cl` (stereo not given), the Potency entry is “inactive”.

Turning to `CC1(C)C(O)C(C)(C)C1O` (stereo not given), the Potency entry was “inactive”.

Turning to `Cc1ccc(C2OC[C@@H]3OC(c4ccc(C)cc4)O[C@H]([C@H](O)CO)[C@@H]3O2)cc1` (stereo not given in full), the Potency entry was “inactive”.

For `CC1=CCC(C(C)(C)O)CC1` (stereo not given), the Potency result was “inactive”.

Turning to `COc1ccccc1NC(=O)CC(C)=O`, the Potency entry was “inactive”.

Take `CC1CCCC(=O)C1=O` (stereo not given): the Potency entry was “inactive”.

For the molecule `COC(=O)c1ccc([N+](=O)[O-])cc1`, the Potency entry is “inactive”.

In the case of `CCN[C@H]1CN(CCCOC)S(=O)(=O)c2sc(S(N)(=O)=O)cc21`, the Potency entry is “inactive”.

Take `Nc1ccccc1S(=O)(=O)O`: the Potency result was “inactive”.

For the molecule `NC(=Nc1ccccc1)Nc1ccccc1`, the Potency is 21.4 µM (active) and 23.9 µM (active).

Take `COCc1ccc(COC)cc1`: the Potency entry is “inactive”.

On to `COc1cc(Cl)ccc1Cl`, for which the Potency result is “inactive”.

Regarding `Cc1ccc(C)cc1`, the Potency entry is “inactive”.

As to `CCC(=O)c1ccc(O)cc1`, the Potency result is “inactive”.

Take `O=Cc1ccc([N+](=O)[O-])cc1`: the Potency entry was “inactive”.

For the molecule `C1CCCNCCC1`, the Potency result was “inactive”.

Turning to `C/C=C/C(=O)CCCC`, the Potency result is “inactive”.

Regarding `COc1ccc(N=[N+]([O-])c2ccc(OC)cc2)cc1`, the Potency entry was “inactive”.

With `O=C(c1ccccc1O)c1ccccc1O`, the Potency entry was “inactive”.

Consider `CC1=CC(=O)c2ccccc2C1=O`, for which the Potency entry is “inactive”.

With `CC/C=C/CCO`, the Potency result is “inactive”.

Turning to `CC(C)CC(=O)O`, the Potency result was “inactive”.

`C=C(C)C(=O)OCCCCCCCC(C)C`: the Potency entry is “inactive”.

Regarding `N[C@H]1C(O)O[C@H](CO)[C@@H](O)[C@@H]1O` (stereo not given in full), the Potency result is “inactive”.

Consider `OCC(CO)(CO)CO`, for which the Potency result is “inactive”.
